# mcGAS RapidFire: blocks mouse cGAS cGAMP production | Q8C6L5 | recombinant mouse cGAS, cGAMP by RapidFire MS | inhibition, % at 12.5 µM | 0.18% of 130,000 active;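 active means inhibition of cGAS enzyme activity at or above 60%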;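 further: enzyme stimulated by 45 bp dsDNA with ATP and GTP substrates; cGAMP share of summed cGAMP plus half ATP and half GTP signals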
# * = called active by the depositor; ! = repeats disagree. Only a selection was taken, and hits are over-represented in it overall.
SMILES,mcGAS RapidFire
CCC(=O)C1(NC(=O)Cn2nc(C)cc2C)CCCCC1,-7
CCN(CC)CCNC(=O)c1cnc(C(C)(C)C)s1,-20
C[n+]1cc2c3c(ccc2c2ccc4cc5c(cc4c21)OCO5)OCO3,85*!
Cc1ccc(S(=O)(=O)c2nnc(-c3ccccc3)s2)cc1,-3
CCN1C(=O)NC(c2ccccc2[N+](=O)[O-])C(C(=O)OCCOC)=C1C (stereo not drawn),-8
Cc1cccnc1N1CCN(Cc2cccc(Cn3cccn3)c2)CC1,-37
Cc1cc2n(c1)CCn1c(C)ccc1-2,-2
Nc1c2c(nc3ccccc13)CCCC2,-6
Cc1cc(=O)oc2c(-c3cc(-c4cccs4)nc(N)n3)c(O)ccc12,-6
CC(CC#N)Sc1ccccc1NC(=O)C1CC(=O)N(CC2CC2)C1 (stereo not drawn),66*
O=C1Nc2ccc(Br)cc2C1=O,5
Nc1nc2[nH]cc(CCc3ccc(C(=O)N[C@H](CCC(=O)O)C(=O)O)cc3)c2c(=O)[nH]1,5
CN(c1ccc(CNC(=O)C2CCOC2)cc1)C1CCCCC1 (stereo not drawn),-13
CCC(C)NC(N)=NCc1ccc(Cn2ccnc2)cc1 (stereo not drawn),-4
CC1=C(c2ccc(Cl)cc2)[N+](=O)C(C)(c2ccc(Br)cc2)N1[O-] (stereo not drawn),90*
Cc1cccc(NC(=O)[C@@H]2CCCN2C(=O)COc2ccc(F)c(Cl)c2)n1,13
COc1ccc2c(=O)c3c(=O)n(-c4ccc(C)cc4)c(C(C)C)nc3oc2c1,-12
CNc1ccc(-c2ccc(S(C)(=O)=O)cc2)cn1,-10
CCCCCCCCn1ncc(O)c(Cl)c1=O,-41
Cc1ccc2n1CCn1cc(-c3ccccc3)cc1-2,77*
CC(C)(C)c1noc(CN2CCCc3c(F)cc(F)cc32)n1,1
O=C(Nc1nc(-c2ccc(Cl)s2)cs1)c1cccs1,-16
CCN(Cn1[nH]c(C(C)(C)C)nc1=S)C1CCS(=O)(=O)C1 (stereo not drawn),-5
CC(C)C(NS(=O)(=O)c1ccccc1)C(=O)N1CCN(c2ccccc2Cl)CC1 (stereo not drawn),-10
COC(=O)C1CCCCN1C(=O)CCc1nnc(CCc2ccc(OC)cc2)o1 (stereo not drawn),-12
SMILES,mcGAS RapidFire
O=C1CSC(=NNC(=S)NCc2ccco2)N1,83*
CCOC(=O)Cn1nc(C)c(C)c(C#N)c1=O,-7
Cc1cc(O)cc(O)c1C(=O)O,46
O=C1C2C3C=CC(C3)C2C(=O)N1c1ccccc1 (stereo not drawn),-4
S=c1[nH]nc(-c2sc3ccccc3c2Cl)o1,92*
O=S(=O)(CCN1CCC2(CCc3ccccc32)C1)c1ccccc1 (stereo not drawn),-7
O=C(NC1CCN(C/C=C/c2ccccc2)CC1)c1ccccc1,7
CC(=O)Cn1c2ccccc2n2nc(C)c(=O)nc12,-17
CCCn1c(SCC(=O)Nc2ccc(S(=O)(=O)N3CCCC3)cc2)n[nH]c1=O,-3
COc1cc(CN2CCC(Oc3ccccc3C(=O)N3CCCCC3)CC2)ccc1F,-8
FC(F)(F)CCc1ccnc(NCC2CCOCC2)n1,-1
O=C(Nc1ccc2scnc2c1)C1CC(=O)N(CC2CC2)C1 (stereo not drawn),-13
CC1C(c2ccc(Cl)cc2)=[N+]([O-])C(C)(c2ccccc2)N1O (stereo not drawn),-8
CCC(C)[n+]1c(C)cc(C=C2Sc3ccccc3N2CC)cc1C (stereo not drawn),-10
COc1ccc(-c2ccc(/C=C3\SC(=S)NC3=O)o2)c([N+](=O)[O-])c1,65*
CC(C)C(NS(=O)(=O)c1cccc(Cl)c1)C(=O)N1CCN(c2ccccc2)CC1 (stereo not drawn),-5
